Reference: PubChem BioAssay AID1568 (National Center for Advancing Translational Sciences (NCATS), 2009)
Results filed as inconclusive are left out. A number with no mark means an inactive call. Activity calls are given as the source filed them. Calls follow the shape of the dose curve; as a rule, active = well fitted curve in the direction sought with a large enough effect; inconclusive = small, poorly fitted or top-dose-only effect, or effect the other way, or another doubt; inactive = no such curve, though single readings can be large or run the other way.

Test: Cell Viability Secondary Assay to Characterize qHTS Inhibitors of the Interaction of Thyroid Hormone Receptor and Steroid Receptor Coregulator 2
Settings: cell viability counter-screen, qHTS titration; series mostly up to 29.9 µM; activity change, negative = cytotoxicity: at the top concentration
From the text: NIH Molecular Libraries Probe Production Network [MLPCN]
NIH Chemical Genomics Center [NCGC]
Assay Provider: R. Kip Guy, St. Jude Children's Research Hospital
Thyroid receptor (TR) regulates many homeostatic processes including basal metabolism, cardiovascular function, body weight, and lipid trafficking. TR modulators are potential therapeutics for obesity and hyperlipidemias but current thyroid analogs have undesirable side effects, particularly cardiac stimulation. This secondary assay characterized selected actives identified in the qHTS for Inhibitors of the Interaction of Thyroid Hormone Receptor and Steroid Receptor Coregulator 2. The human follicular thyroid carcinoma cell line WRO (kindly provided by Dr. M. D. Ringel) stably expresses TRbeta and a luciferase reporter gene fused to TR response element. The effect of compounds on the viability of these cells was assessed by measuring ATP levels. Compounds that reduce cell viability are likely cytotoxic.
NCGC Assay Protocol Summary:
Cells were maintained in RPMI 1640 culture medium supplemented with 10% heat-inactivated FBS, 0.33 mg/ml hygromycin, 0.33 mg/ml geneticin, 50 units/ml penicillin, 50 ug/ml streptomycin. Cells were harvested and resuspended at 330,000 cells/ml in assay medium (50% DMEM 50% F-12 medium without Phenol-Red (Cellgro #16-405-CV), L-glutamine, 10% heat inactivated and charcoal treated FBS, 100 uM non-essential amino acid, 50 units/ml penicillin, 50 ug/ml streptomycin). Cells were dispensed at 10,000 cells/30 ul/well into 384 well plates (Corning 3917) and incubated 12 h at 37 C and 5% CO2. Compounds and T3 (100nM final concentration) were added using a pin tool and plates were incubated 16 h incubation at 37 C and 5% CO2. Following incubation, plates were equilibrated at ambient temperature for 30 min, 20 ul of CellTiter-Glo (Promega) was added and luminescence was detected by an EnVision (PerkinElmer).

| Structure (SMILES) | activity change, negative = cytotoxicity | Potency |
| --- | --- | --- |
| CCOc1cc(C(c2c(C)[nH][nH]c2=O)c2c(C)[nH][nH]c2=O)ccc1OS(=O)(=O)c1ccc(C)cc1 | 4.22% | – |
| Nc1cnccc1C(=O)O | -9.24% | – |
| CC(=O)NC1N=C(C)N(c2ccccc2)C1=O (stereo not given) | 1.59% | – |
| Cc1nnc(SCC(=O)Nc2ccc(N(C)C)cc2)[nH]c1=O | -0.944% [at 59.9 µM] | – |
| Cc1[nH][nH]c(=O)c1C(c1ccc(-c2ccccc2C(=O)O)o1)c1c(C)[nH][nH]c1=O | 4.54% | – |
| Cc1nc2ccccc2n2c(O)c(CC(=O)O)cc12 | 0.278% | – |
| C=CC(=O)OCCOc1ccccc1 | 6.71% [at 120 µM] | – |
| COC(=O)c1ccccc1-c1ccc(C(c2c(C)[nH][nH]c2=O)c2c(C)[nH][nH]c2=O)o1 | -2.46% | – |
| O=C(O)/C=C/C(=O)Nc1ccc(SC(F)(F)C(F)(F)C(F)(F)F)cc1 | -13.1% | – |
| Oc1ccc2ccccc2c1C=NC12CN3CCN(CN(C3)C1)C2 | -2.24% | – |
| COc1cc(NC(C)CCCN)c2ncccc2c1 (stereo not given) | – | 22.4 µM (active) |
| CCOc1ccc(C2=Cc3cc(OC)c(OC)cc3C(=C(Cl)Cl)O2)cc1 | -12.9% | – |
| CC(=O)c1cccc(NC(=O)COC(=O)c2ccc(S(C)(=O)=O)c([N+](=O)[O-])c2)c1 | 34.6% | – |
| CN1c2ccccc2C(C)(C)C12C=Nc1c(cc(N3CCOCC3)c3ccccc13)O2 (stereo not given) | -10.5% | – |
| CCC(C)NC(=O)COC(=O)c1csc2c1CCCC2 (stereo not given) | -0.105% | – |
| CCSc1ncc(Cl)c(C(=O)Nc2nc3ccc(OC)cc3s2)n1 | 3.92% [at 59.9 µM] | – |
| CCOc1cc(C(c2c(C)[nH][nH]c2=O)c2c(C)[nH][nH]c2=O)ccc1OC(=O)c1cccc([N+](=O)[O-])c1 | -4.08% | – |
| N/C(Cc1cccc2ccccc12)=N\OC(=O)c1cccs1 | -11.8% | – |
| Cc1nc2c3cc(F)ccc3n(Cc3ccccc3F)c2s1 | -26.7% | – |
| Nc1cc(N)c(OCC(F)(F)F)cc1OCC(F)(F)F | – | 14.1 µM (active) |

| Structure (SMILES) | activity change, negative = cytotoxicity | Potency |
| --- | --- | --- |
| Cn1c(=O)[nH]c2nnc(-c3ccc(Cl)c(Cl)c3)nc2c1=O | -11.1% | – |
| COc1ccc2ccc3c(c2c1)N=CC1(O3)N(C)c2ccccc2C1(C)C (stereo not given) | -20.7% | – |
| Cc1cccc(S(=O)(=O)c2cn(Cc3ccccc3)c3cc(N4CCC(C)CC4)c(F)cc3c2=O)c1 | 11.4% [at 59.9 µM] | – |
| Oc1ccc2ccccc2c1/C=N/c1nc2c(s1)CCCC2 | -5.14% | – |
| C=CCNC(=O)/C(C#N)=C/c1c(C)nn(-c2ccc(Cl)cc2)c1Cl | -7.83% | – |
| CN(CCO)c1nc(N)c2c(N)nc3c(c2c1C#N)CC(=O)N3C1CCCC1 | 4.93% | – |
| O=C(/C=C/c1ccco1)NC(=S)Nc1cc(C(F)(F)F)ccc1N1CCOCC1 | -20.7% | – |
| C=CCSc1nnc2n(-c3ccccc3OC)c(=O)c3c4c(sc3n12)CCC4 | -15% | – |
| COc1ccc(-c2nc(CS(=O)CC(=O)NCc3ccccn3)c(C)o2)cc1 (stereo not given) | -17.9% | – |
| O=C(O)/C=C/C(=O)Nc1ccc(OC(F)(F)F)cc1Br | -13.9% | – |
| Nc1cc(-c2ccncc2)c[nH]c1=O | 12.5% [at 26.8 µM] | – |
| CC(NC(=O)Nc1ccc(O)cc1)(C(F)(F)F)C(F)(F)F | 9.82% | – |
| CCN(C(=O)C1CCCN(c2ncnc3onc(-c4ccc(F)cc4)c23)C1)c1ccccc1 (stereo not given) | -2.77% [at 59.9 µM] | – |
| Cc1cc2c(NC(=O)Nc3ccccc3)cccc2nn1 | -20% | – |
| O=C(O)[C@H]1CN(CCCP(=O)(O)O)CCN1 | -100% [at 59.9 µM] | – |
| Cc1ccc2c(CC(=O)Nc3c(C(=O)c4ccc(F)cc4)oc4ccccc34)coc2c1C | -1.38% [at 59.9 µM] | – |
| O=c1cc(C23CC4CC(CC(C4)C2)C3)[nH][nH]1 | -14.5% | – |
| CCOC(=O)c1cnc2nc(NCc3ccc(OC)c(OC)c3)[nH]n2c1=O | 4.21% | – |
| Cn1cc(/C=C2\SC(=S)N(NC(=O)c3ccccc3)C2=O)c2ccccc21 | 20.4% | – |
| COc1ccc(CN2C(=O)Cc3c2nc(N)c2c(N)nc(N4CCCCC4)c(C#N)c32)cc1 | 9.78% | – |
